Reference: PubChem BioAssay (NCATS)
Results filed as inconclusive are left out. Unless noted, calls follow the shape of the dose curve; as a rule, active = well fitted curve in either direction with a large enough effect (not every such curve was filed as active); inconclusive = small, poorly fitted or top-dose-only effect, or another doubt; inactive = flat fitted curve, though single readings scatter.

Assays:
[1] = AP1 Signaling Pathway (AID 357); details: ME-180 AP-1-bla reporter, EGF-induced, beta-lactamase ratio, 5 h; at 17.2 µM (top of the series) unless noted; also: % is scaled to controls: 0 for no effect and ±100 for the full control effect
Summary of the method: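 ME-180 cells with beta-lactamase reporter under AP-1 response element, stimulated with EC50 EGF; compounds tested in titration series, 5 h at 37 °C. CCF4 substrate added 2.5 h at room temperature; 460/530 nm emission ratio gave %activity and AC50.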

[2] = NFAT Signaling Pathway (AID 444); details: Jurkat NFAT-bla M1, carbachol, beta-lactamase ratio, 5 h; at 17.2 µM (top of the series) unless noted;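 also: carbachol stimulus at about its EC50 of 1 µM final; % is scaled to controls: 0 for no effect and ±100 for the full control effect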
Summary of the method: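 Jurkat cells carrying an NFAT-driven β-lactamase reporter and co-transfected muscarinic M1 receptor were treated with compound plus carbachol (1 uM final, an EC50 level) for 5 h at 37 °C. CCF4 loading followed for 1 h at RT; 460/530 nm ratio gave %activity.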

[3] = Stat Signaling Pathway (AID 446); details: ME-180 (cervical carcinoma) SIE beta-lactamase reporter, IL-6 stimulated, 5 h; at 17.2 µM (top of the series) unless noted;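 also: ME-180 cervical cancer cells given 40 pM IL-6 alongside compound; SIE-controlled beta-lactamase reporter measured as 460/530 nm FRET emission ratio; % is scaled to controls: 0 for no effect and ±100 for the full control effect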
Summary of the method: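 Overnight-plated ME-180 cells bearing a STAT Inducible Element beta-lactamase reporter; 5 h co-exposure to compound and 40 pM IL-6; values normalized to 300 pM IL-6 and 125 nM JAK inhibitor controls.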

[4] = biological target: Glucocorticoid receptor (Homo sapiens) (UniProt P04150); test: GR-GFP Redistribution (AID 450;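 active = compounds whose dose series gives a full or clear partial fitted curve of increased nuclear translocation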; also: potency is read from the fitted curve at half-maximal effect)
Sequence of Glucocorticoid receptor (Homo sapiens) (P04150 whole entry, looked up): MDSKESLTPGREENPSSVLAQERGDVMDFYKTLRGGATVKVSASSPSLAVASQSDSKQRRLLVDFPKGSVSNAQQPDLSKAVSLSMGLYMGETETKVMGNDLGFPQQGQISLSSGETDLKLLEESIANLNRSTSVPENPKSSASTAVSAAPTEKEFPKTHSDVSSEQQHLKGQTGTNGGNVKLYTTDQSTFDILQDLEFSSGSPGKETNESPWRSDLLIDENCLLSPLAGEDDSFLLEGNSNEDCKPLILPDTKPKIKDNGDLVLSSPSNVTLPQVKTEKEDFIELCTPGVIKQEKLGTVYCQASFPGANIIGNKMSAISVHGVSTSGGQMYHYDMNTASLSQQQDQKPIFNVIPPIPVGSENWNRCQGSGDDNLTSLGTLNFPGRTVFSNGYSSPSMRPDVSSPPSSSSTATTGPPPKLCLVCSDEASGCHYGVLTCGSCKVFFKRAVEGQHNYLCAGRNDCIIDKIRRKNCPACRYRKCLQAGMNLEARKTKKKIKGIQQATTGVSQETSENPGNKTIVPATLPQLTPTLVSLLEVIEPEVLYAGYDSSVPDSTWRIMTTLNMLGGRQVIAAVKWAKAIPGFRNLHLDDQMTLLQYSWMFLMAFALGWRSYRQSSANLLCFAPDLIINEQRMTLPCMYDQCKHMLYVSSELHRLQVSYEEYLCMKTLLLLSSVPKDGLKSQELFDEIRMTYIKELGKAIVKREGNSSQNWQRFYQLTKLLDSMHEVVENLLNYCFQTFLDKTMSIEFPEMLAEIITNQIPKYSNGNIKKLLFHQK

CCCNC1=C(C)C(=O)CC1
inactive: activity change, negative = inhibition [1] 11.1% | activity change, negative = inhibition [2] -5.45% | activity, negative = inhibition [3] 0.709% | Potency [4] > 20.6 µM

COC(=O)CCc1c(C)[nH]c(=S)[nH]c1=O
inactive: activity change, negative = inhibition [1] 7.36% | activity change, negative = inhibition [2] 14.4% | activity, negative = inhibition [3] 1.45% | Potency [4] > 20.6 µM

Cc1ccc(N(CN2C(=O)NC(C)(C)C2=O)CN2C(=O)NC(C)(C)C2=O)cc1
inactive: activity change, negative = inhibition [1] 5% | activity change, negative = inhibition [2] 15.5% | activity, negative = inhibition [3] 5.53% | Potency [4] > 20.6 µM

CC(C)(C)NCC(=O)c1c[nH]c2ccccc12
inactive: activity change, negative = inhibition [1] 9.26% | activity change, negative = inhibition [2] -0.153% | activity, negative = inhibition [3] 14.8% | Potency [4] > 20.6 µM

CCSc1nnc(NC(=O)C(C)(C(F)(F)F)C(F)(F)F)s1
inactive: activity change, negative = inhibition [1] -11.1% | activity change, negative = inhibition [2] -18.1% | activity, negative = inhibition [3] -24.8% | Potency [4] > 20.6 µM

COc1cccc(Cn2c(NCC(C)C)nc3c2c(=O)n(C)c(=O)n3C)c1
inactive: activity change, negative = inhibition [1] 15.5% | activity change, negative = inhibition [2] -1.36% | activity, negative = inhibition [3] -6% | Potency [4] > 20.6 µM

CCOC(=O)c1ccc(NC(=O)Cn2nnc3ccccc32)cc1
inactive: activity change, negative = inhibition [1] -12.4% | activity change, negative = inhibition [2] 12.9% | activity, negative = inhibition [3] -15% | Potency [4] > 20.6 µM

COc1ccc(/C(O)=C2/C(=O)C(=O)N(CCCN(C)C)C2c2cccc(Cl)c2)cc1OC (centres undefined)
inactive: activity change, negative = inhibition [1] -5.39% | activity change, negative = inhibition [2] 6.97% | activity, negative = inhibition [3] 3.83% | Potency [4] > 20.6 µM

CC(=O)/C(C#N)=C1\NC(=O)C(Cc2ccccc2)S1 (centres undefined)
inactive: activity change, negative = inhibition [1] 0.644% | activity change, negative = inhibition [2] -11.2% | activity, negative = inhibition [3] 3.16% | Potency [4] > 20.6 µM

O/N=C1\CCc2cc(Cl)ccc21
inactive: activity change, negative = inhibition [1] -7.29% | activity change, negative = inhibition [2] -1.82% | activity, negative = inhibition [3] 6.47% | Potency [4] > 20.6 µM

CC1(C)Nc2ccc(O)cc2-c2c1ssc2=S
inactive: activity change, negative = inhibition [1] -3.5% | activity change, negative = inhibition [2] 19.6% | activity, negative = inhibition [3] -16.8% | Potency [4] > 20.6 µM

CCCCc1nc2sc3c(c2c(=O)[nH]1)CCC3
inactive: activity change, negative = inhibition [1] -16.9% | activity change, negative = inhibition [2] -7.93% | activity, negative = inhibition [3] -2.54% | Potency [4] > 20.6 µM

c1ccc2c(c1)[nH]c1c(N3CCN(C4CCCCC4)CC3)ncnc12
inactive: activity change, negative = inhibition [1] 2.02% | activity change, negative = inhibition [2] -22.7% | activity, negative = inhibition [3] 0.857% | Potency [4] > 20.6 µM

C=CCOc1nc2c(c(=O)n(C)c(=O)n2C)n1Cc1ccccc1Cl
inactive: activity change, negative = inhibition [1] -0.647% | activity change, negative = inhibition [2] -10.1% | activity, negative = inhibition [3] -0.000949% | Potency [4] > 20.6 µM

COc1cccc(C(=O)N2CCN(S(=O)(=O)Cc3ccccc3)CC2)c1OC
inactive: activity change, negative = inhibition [1] 8.1% | activity change, negative = inhibition [2] 18.1% | activity, negative = inhibition [3] -3.28% | Potency [4] > 20.6 µM

COc1ccc(OC)c(C(O)c2coc3ccc(O)c(CN4CCOCC4)c23)c1 (centres undefined)
inactive: activity change, negative = inhibition [1] 0.618% | activity change, negative = inhibition [2] -10.4% | activity, negative = inhibition [3] -5.12% | Potency [4] > 20.6 µM

O=C(CCCN1C(=O)c2ccccc2C1=O)N1CCC(c2ccccc2)C1 (centres undefined)
inactive: activity change, negative = inhibition [1] -21.8% | activity change, negative = inhibition [2] 15.7% | activity, negative = inhibition [3] 1.3% | Potency [4] > 20.6 µM

CC1CN(c2oc(-c3cccs3)nc2C#N)CC(C)O1 (centres undefined)
inactive: activity change, negative = inhibition [1] 3.54% | activity change, negative = inhibition [2] 5.83% | activity, negative = inhibition [3] 14.9% | Potency [4] > 20.6 µM

CCOC(=O)c1ccc(CSc2ncn[nH]2)o1
inactive: activity change, negative = inhibition [1] 0.882% | activity change, negative = inhibition [2] -2.95% | activity, negative = inhibition [3] 5.39% | Potency [4] > 20.6 µM

CCOC(=O)c1cnn2c1[nH]c(=O)c1ccccc12
inactive: activity change, negative = inhibition [1] -8.34% | activity change, negative = inhibition [2] 9.32% | activity, negative = inhibition [3] 9.94% | Potency [4] > 20.6 µM

CC(NC(=O)Nc1nccs1)(C(F)(F)F)C(F)(F)F
inactive: activity change, negative = inhibition [1] 4.62% | activity change, negative = inhibition [2] 15.9% | activity, negative = inhibition [3] 5.57% | Potency [4] > 20.6 µM

CC(C)c1nc2n[nH]c(N)c2c2c1CCC2
inactive: activity change, negative = inhibition [1] 3.28% | activity change, negative = inhibition [2] 9.31% | activity, negative = inhibition [3] -1.39% | Potency [4] > 20.6 µM

O=C(NCCO)C1(c2ccccc2)CCCC1
inactive: activity change, negative = inhibition [1] 15.9% | activity change, negative = inhibition [2] -7.5% | activity, negative = inhibition [3] 2.26% | Potency [4] > 20.6 µM

CN1C(=O)NC(c2ccccc2)C2=C1CN(Cc1ccccc1)C2=O (centres undefined)
inactive: activity change, negative = inhibition [1] -1.08% | activity change, negative = inhibition [2] 1.92% | activity, negative = inhibition [3] -9.01% | Potency [4] > 20.6 µM

CCc1[nH]c(=O)c(C#N)c2c1CCCC2
inactive: activity change, negative = inhibition [1] 3.3% | activity change, negative = inhibition [2] -7.46% | activity, negative = inhibition [3] 4.68% | Potency [4] > 20.6 µM

COC(=O)c1[nH]c2cc(OC)ccc2c1NC(=O)CN1CCC(C(N)=O)CC1
inactive: activity change, negative = inhibition [1] -3.69% | activity change, negative = inhibition [2] -2.98% | activity, negative = inhibition [3] 0.718% | Potency [4] > 20.6 µM
